# Test results taken from PMC4336329 (PLoS ONE, 2015).
# The whole screen tested about 310,000 compounds, of which about 14,000 (4.5%) showed an effect of 50% or more. The effect is printed as a negative number. The full list was thinned out, with strong results kept by preference.
# Molecular target: human ether-à-go-go-related gene (hERG) potassium channel (human, UniProt Q12809)
# Test: primary screen, population patch clamp on CHO cells stably expressing hERG; higher = less effect of the substance
# 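Further: peak tail current of the secondary pulse compared with the same well before compound.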
# Chain of human ether-à-go-go-related gene (hERG) potassium channel (Q12809 whole entry, looked up): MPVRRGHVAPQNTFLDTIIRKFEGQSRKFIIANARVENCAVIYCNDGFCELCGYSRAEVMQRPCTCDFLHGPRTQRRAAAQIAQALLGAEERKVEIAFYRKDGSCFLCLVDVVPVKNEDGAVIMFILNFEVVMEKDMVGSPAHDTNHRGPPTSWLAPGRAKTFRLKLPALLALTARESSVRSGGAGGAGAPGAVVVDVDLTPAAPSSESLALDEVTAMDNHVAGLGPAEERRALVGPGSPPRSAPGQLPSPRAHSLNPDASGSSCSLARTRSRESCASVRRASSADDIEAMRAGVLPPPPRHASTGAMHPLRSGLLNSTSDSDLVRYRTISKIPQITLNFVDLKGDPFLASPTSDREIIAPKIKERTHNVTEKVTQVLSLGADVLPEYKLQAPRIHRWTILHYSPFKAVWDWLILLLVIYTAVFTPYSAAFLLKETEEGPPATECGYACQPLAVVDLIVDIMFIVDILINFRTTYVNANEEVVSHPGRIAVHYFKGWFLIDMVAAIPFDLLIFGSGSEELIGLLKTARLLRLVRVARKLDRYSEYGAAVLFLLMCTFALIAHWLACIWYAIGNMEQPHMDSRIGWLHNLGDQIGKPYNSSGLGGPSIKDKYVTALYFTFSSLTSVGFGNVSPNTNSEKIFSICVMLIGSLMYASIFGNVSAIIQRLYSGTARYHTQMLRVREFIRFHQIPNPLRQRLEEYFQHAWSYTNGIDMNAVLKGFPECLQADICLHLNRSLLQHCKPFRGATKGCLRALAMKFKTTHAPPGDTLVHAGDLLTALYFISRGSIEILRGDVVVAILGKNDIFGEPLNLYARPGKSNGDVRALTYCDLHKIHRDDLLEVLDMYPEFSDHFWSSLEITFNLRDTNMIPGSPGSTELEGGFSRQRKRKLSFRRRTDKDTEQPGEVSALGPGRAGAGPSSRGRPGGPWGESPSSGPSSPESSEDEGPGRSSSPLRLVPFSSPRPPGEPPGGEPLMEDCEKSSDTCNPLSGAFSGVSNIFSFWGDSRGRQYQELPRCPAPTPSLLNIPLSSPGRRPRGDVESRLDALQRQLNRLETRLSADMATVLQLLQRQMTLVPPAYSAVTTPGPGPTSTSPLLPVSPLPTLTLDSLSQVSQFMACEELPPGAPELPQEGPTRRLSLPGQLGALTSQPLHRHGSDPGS
row,Structure (SMILES),"hERG current change (%, negative = inhibition) at 10uM [%]"
1,COc1ccc(C2SCCN2S(=O)(=O)c2ccccc2)cc1 (stereo not drawn),-4.42
2,CC(C(O)c1ccc(O)cc1)N1CCC(Cc2ccccc2)CC1.O=C(O)C(O)C(O)C(=O)O (stereo not drawn),-71.4
3,Cc1cccc(N2CCN(C(=O)c3ccc4c(c3)NC(=O)C(CSCc3cccc(F)c3)N4)CC2)c1C (stereo not drawn),15.9
4,Cc1cc(=O)n2nc(N3CCCC(C(=O)NCc4ccc(Cl)cc4)C3)sc2n1 (stereo not drawn),-71.7
5,O=C(Cc1ccccc1[N+](=O)[O-])N/N=C/c1cccnc1,10
6,Cc1ccc(NC(=O)CSc2nc3ccccc3c(=O)n2CCCC(=O)NCCCN2CCOCC2)cc1,-52.6
7,COc1ccc(C2C=C(c3cccs3)Nc3nc(CCCO)nn32)cc1 (stereo not drawn),-57.9
8,O=C(NC1CC1)C1CCN(C2CCN(C(=O)c3ccc(C(F)(F)F)cc3)CC2)CC1,-56.4
9,Cc1cccc(CN(C)CCc2ccccn2)c1,-15.3
10,Cc1ccc(OCC(=O)Nc2ccc(CN3CCOCC3)cc2)cc1,-9.4
11,Cc1ccc(C(=O)C(C)OC(=O)CN2C(=O)NC3(CCCC3)C2=O)cc1C (stereo not drawn),9.76
12,Cc1nnc2ccc(N3CCN(c4cccc(C(F)(F)F)c4)CC3)nn12,-61.8
13,O=C1C2ON(c3ccccc3)C(c3cccnc3)C2C(=O)N1Cc1ccccc1 (stereo not drawn),-50.8
14,O=C(N/C(=C\c1ccc(F)cc1)C(=O)N1CCCCCC1)c1ccccc1,-11.6
15,Cc1onc(-c2ccccc2Cl)c1C(=O)OCC(=O)N1CCN(c2ccccc2)CC1,-16.1
16,CC(=O)Oc1ccc2nc(-c3ccc(Br)o3)oc(=O)c2c1,21.5
17,CN(Cc1ccccc1)C(=S)NC(=O)c1cccs1,8.32
18,O=c1c2ccccc2nc2c3ccccc3c(NCc3ccco3)nn12,-17.8
19,Cc1ccc(N(CC(O)CN2CCCC2)S(=O)(=O)c2ccccc2)cc1 (stereo not drawn),-68.2

row,Structure (SMILES),"hERG current change (%, negative = inhibition) at 10uM [%]"
1,Cc1ccc(CNCc2ccccc2Cl)cc1.Cl,-7.02
2,COc1ccccc1N(CC(O)Cn1ccnc1C)S(=O)(=O)c1ccc(C)cc1.Cl (stereo not drawn),-39.3
3,C#CCNC(=O)C1=C[C@H](c2coc3ccccc3c2=O)C[C@H](OCCCCO)O1,-45
4,COc1ccc(S(=O)(=O)N2CCCOC2CNC(=O)C(=O)NCc2ccco2)cc1 (stereo not drawn),-22
5,Cc1cc(OCc2cc(C(=O)NCCN3CCCCC3CO)no2)cc(C)c1Cl (stereo not drawn),-65.8
6,CCCC(=O)Nc1ccc(-c2cn3cccnc3n2)cc1,3.08
7,COCCCNCCCOc1ccc(Cl)cc1Br,-39.2
8,COc1ccc(CNC(=O)CNC(C)c2ccc(F)cc2)cc1.O=C(O)C(=O)O (stereo not drawn),5.06
9,C[C@@H](C(=O)N[C@@H](Cc1c[nH]c2ccccc12)C(=O)O)n1nnc2ccccc2c1=O,41.7
10,CC(=O)Nc1ccc(Oc2cc(NC(C)=O)cc([N+](=O)[O-])c2)cc1,6.36
11,CCOC(=O)c1nnn2c1nc(N1CCN(c3ccccc3)CC1)c1ccccc12,-62.4
12,CCc1nc(Nc2ccc(N3CCN(C(C)=O)CC3)cc2)c2oc3ccccc3c2n1.Cl,-43.7
13,CCOC(=O)C1CCN(C(=O)C2CCN(c3nn4c(=O)cc(C)nc4s3)CC2)CC1,3.2
14,O=C(CSc1ccccc1)N1CCN(c2ccc(F)cc2)CC1,10.8
15,Brc1ccc(C=Nc2ccc3c(c2)OCCOCCOCCO3)s1,-66.2
16,CC(=O)Nc1ccc(C(=O)Nc2cccc(S(=O)(=O)NC3=NCCC3)c2)cc1,4.95
17,CC(C)NC(=O)C(=O)NCCCN1CCOCC1,25.1
18,CN(C)CCCCOc1ccccc1F.O=C(O)C(=O)O,14.4
19,O=C(N[C@@H]1C[C@H]2CC[C@@H]1C2)c1ccco1,4.88

row,Structure (SMILES),"hERG current change (%, negative = inhibition) at 10uM [%]"
1,NC(=O)C1CCN(C2=C(Cl)C(=O)c3ccccc3C2=O)CC1,13.6
2,CC(=O)c1ccc(C(=O)N(CCN(C)C)c2nc3c(Cl)cccc3s2)cc1.Cl,-48.6
3,COc1cc(/C=C(\C#N)C(=O)Nc2ccc3ccccc3c2)c([N+](=O)[O-])cc1OC,8.14
4,CC(NC(=O)c1ccccc1Cl)c1ccc(-n2ccnc2)cc1 (stereo not drawn),-34.2
5,Cc1cc(CN(C)C(=O)CC2C(=O)NCCN2Cc2ccc(F)c(F)c2)on1 (stereo not drawn),31.1
6,Cc1ccccc1OCC(=O)Nc1cccc(S(=O)(=O)NC2=NCCCCC2)c1,-7.89
7,CC(C(=O)OCC(=O)Nc1ccc(S(=O)(=O)N2CCCCC2)cc1)N1C(=O)c2ccccc2C1=O (stereo not drawn),-16.4
8,COCCN1C=C2C(=O)C(C)(OC(=O)C3CCCC3)C(=O)C=C2C=C1c1ccsc1 (stereo not drawn),-6.22
9,C=CCn1c(COc2ccc(Cl)cc2)nnc1SCC(=O)Nc1ccc(S(N)(=O)=O)cc1,-9.02
10,O=C(Cn1ccc([N+](=O)[O-])n1)N1CCc2ccccc21,-2.32
11,Cc1oc(-c2ccc(Cl)cc2)nc1CS(=O)CC(=O)NCCCN1CCOCC1 (stereo not drawn),-3.95
12,CN(C(=O)/C=C/c1ccc(F)cc1)C1CCCCC1,-22.6
13,CC(NC(=O)c1cc(F)c(F)c(F)c1F)c1ccc(-n2ccnc2)cc1 (stereo not drawn),-65.2
14,C=CCN1C(=O)C2C(C(=O)NC3CCCC3)C3C=CC2(O3)C1C(=O)NC1CCCC1 (stereo not drawn),19
15,CC(C)OC(=O)CSc1nnc(-c2ccc(Cl)cc2Cl)o1,-7.24
16,COc1cccc(-c2c(C(=O)N/N=C/c3ccoc3)nnn2-c2nonc2N)c1,-9.92
17,CC(=O)Nc1nc2ccccc2n1CCN1CCOCC1,0.217
18,Clc1ccc(SCCN2CCNCC2)cc1.O=C(O)C(=O)O,-5.25
19,COc1ccc(N2CC(C(=O)N/N=C/c3ccc(C)cc3)CC2=O)cc1 (stereo not drawn),-18.8
